# An excerpt weighted towards active compounds, which were near 17% of everything screened.
# S2 tox: Viability Counterscreen for Primary qHTS for Inhibitors of ATXN expression; S2 cells (HEK-293 line with an ATXN2-luciferase reporter) viability, CellTiter-Fluor protease fluorescence, 24 h; Potency, µM (doses to about 56.7 µM), most hits filed as cytotoxic; 400,000 compounds, 0.49% hits; AID 651635, 2014; note: nearly all actives have a fitted effect of over 40% in size
# HepG2 viability: qHTS for Inhibitors of TGF-b: Cytotox Counterscreen; 410,000 compounds, 0.76% hits; HepG2 CAGA-GFP viability, ATP luminescence, 18 h; Potency, µM (highest dose often 46.1 µM), hits mostly cytotoxic
#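 CellTiter-Glo luminescence gave cytotoxicity after 18 hours at 37 degrees C. The cells were HepG2 CAGA-GFP in 1% FBS DMEM, stimulated with 500 pg/mL TGF-beta after compound addition. %Activity was normalised to no-cell wells (complete cell-killing) and DMSO (no toxicity), and curves were fitted and classified.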
# TGFb SMAD3 inh: qHTS for Inhibitors of TGF-b. HepG2 CAGA-GFP TGF-b/SMAD3 reporter, GFP fluorescence, 18 h; TGF-beta stimulated, 500 pg/mL final. Potency, µM (series often up to 46.1 µM), most hits filed as inhibitors. 410,000 compounds, 1.2% hits; note: nearly all actives have a fitted effect of over 65% in size
#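 Read-out: total well GFP (ex488/em500-530) summed from mean per-cell fluorescence. Cells: HEPG2 CAGA-GFP, 1% FBS DMEM, 18 h at 37 degrees C with 500 pg/mL final TGF-beta. Unstimulated wells served as the full-inhibition control; stimulated DMSO wells = 0%.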
# TDP1 cell noCPT: qHTS for Inhibitors of human tyrosyl-DNA phosphodiesterase 1 (TDP1): qHTS in cells in absence of CPT. 420,000 compounds, 15% hits. DT40 Tdp1-/- hTDP1 cells, no CPT, ATP luminescence, 48 h. AID 686978, 2013. Potency, µM (highest dose often 46.2 µM), hits mostly inhibitors; note: nearly all actives have a fitted effect of over 55% in size
#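 Chicken DT40 Tdp1-/- cells complemented with human TDP1, screened without camptothecin (DMSO vehicle only), 400 cells/well. Compounds pin-transferred, cells incubated at 37 °C for at least 48 hr. Growth read as ATP-dependent luminescence (CellTiter-Glo, 30 min at RT).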
# DT40 TDP1 CPT: qHTS for Inhibitors of human tyrosyl-DNA phosphodiesterase 1 (TDP1): qHTS in cells in presence of CPT. chicken DT40 Tdp1-/-;hTDP1 cells + 20 nM CPT, ATP luminescence, 48 h. Potency, µM (highest dose often 46.2 µM), hits mostly inhibitors. AID 686979, 2013. 420,000 compounds, 12% hits; note: nearly all actives have a fitted effect of over 55% in size
#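 Cell growth measured by CellTiter-Glo luminescence after a minimum 48 h, 37 C compound exposure with 20 nM CPT in Tdp1-knockout DT40 cells stably expressing hTDP1, seeded 400/well; qHTS titration format.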
# ATXN2 expr inh: Primary qHTS for Inhibitors of ATXN expression; HEK-293 ATXN2-luciferase reporter, luminescence, 24 h; Potency, µM (titrated, usually from 57 µM), actives largely listed as inhibitors; 360,000 compounds, 0.72% hits; note: nearly all actives have a fitted effect of over 55% in size
#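 ATXN2-luciferase reporter cells (luciferase flanked by upstream and downstream ATXN2 gene portions) were treated 24 h at 37 °C with compounds at up to 57 uM. SteadyGlo luminescence gave expression; GF-AFC fluorescence gave viability.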
# A number is an active result; – = inactive; ? = inconclusive; · = no result shown; ! = repeats disagree; [ ] = another dose, or the depositor's remark. Calls come from the whole dose curve; as a rule, active = well fitted curve in the direction sought with a large enough effect; inconclusive = small, poorly fitted or top-dose-only effect, or another doubt; inactive = no such curve, though single readings can be large; an effect the other way counts as inactive or inconclusive.
SMILES,S2 tox,HepG2 viability,TGFb SMAD3 inh,TDP1 cell noCPT,DT40 TDP1 CPT,ATXN2 expr inh
Cc1cc(C)nc(NC(=O)c2c(-c3ccccc3Cl)noc2C)c1,–,–,?,21µM,?,–
COc1ccccc1-c1cccc(-c2nc(C(=O)Nc3nccs3)cc3c2[C@@H](CCO)N(C(=O)CC2CC2)C3)c1,–,·,·,12µM,18µM,–
CN(C(=O)c1cccc(NC(=O)Cc2ccc(NC(=O)C3CCCN(C(=O)CCc4ccccc4)C3)cc2)c1)C1CCC1 (stereo unspecified),?,–,?,15µM,?,?
COC(=O)C(C(=O)OC)C(c1ccccc1)C(C(=O)c1ccccc1)[N+](=O)[O-] (stereo unspecified),–,–,–,–,–,–
Cc1cc(=O)c(C(=O)N(C)CCc2ccccn2)c2n1-c1ccccc1SC(c1ccsc1)C2 (stereo unspecified),?,·,·,–,–[9.04 µM],·
O=C(Nc1ccc(N2CCOCC2)cc1)c1csc([C@@H]2C[C@H](O)[C@@H](CO)O2)n1,–,–,–,–,–,–
Nc1ccccc1NC(=O)c1ccc(CNc2nccc(-c3cccnc3)n2)cc1,·,·,·,·,·,–
CCOc1cc(S(=O)(=O)NCc2ccncc2)ccc1Cl,–,–,–,0.58µM,0.52µM,–
Cc1ccc2cc(CN(C(=O)c3ccco3)c3cccc(C)c3C)c(=O)[nH]c2c1,–,–,–,?,–,–
CCCCCCc1cc2cc(C(=O)Nc3ccccc3)c(=O)oc2cc1O,–,–,?,3.7µM,3.3µM,7.1µM
COc1ccc(-c2nc3cc(C)c(Br)c(C)n3c2Cc2ccccc2C(F)(F)F)cc1OC,–,·,·,?,–,–
CCOC(=O)CN1C(=O)N[C@@H](CCc2ccccc2)C(C(C)=O)=C1C,–,–,–,–,–,–
Cc1nc2c(c3c1[nH]c1ccccc13)C(O)CC(C)(C)C2 (stereo unspecified),–,–,–,?,18µM,–
Oc1cc(OCc2ccccc2)ccc1-c1[nH]ncc1-c1ccccc1,?,20µM,?,12µM,10µM,?
CCN(CC)CC(C)CNC(=O)CN1C(=O)CSc2ccc(S(=O)(=O)N3CCOCC3)cc21 (stereo unspecified),–,–,–,–,–,–
Cc1cccc(N2CCN(C(=O)C3CC(=O)N(C4CCCC4)C3)CC2)c1C (stereo unspecified),–,–,?,23µM,18µM,–
CCN(CC)S(=O)(=O)c1ccc(C(=O)NCCSc2c(-c3ccc(C)cc3)[nH]c3ccccc23)cc1,–,–,–,8.2µM,5.8µM,–
CCOC(=O)c1[nH]c(C)c(C(=O)Nc2cc(Cl)ccc2C)c1C,?,–,–,0.16µM,0.15µM,–
CCN(C(=O)CN1CCN(S(=O)(=O)c2ccccc2C(F)(F)F)CC1)c1c(N)n(Cc2ccccc2)c(=O)[nH]c1=O,–,–,–,–,–,–
CC1(C)CC(C(=O)NCCC(c2ccccc2)c2ccco2)CCO1 (stereo unspecified),–,–,–,–,?,–
O[C@@H](c1ccccc1)C1CCN(CCc2ccccc2)CC1,·,·,·,–,–,·
COc1ccc2nc3n(c(=O)c2c1)-c1cc2ccccc2cc1C(=O)NC3Cc1ccccc1 (stereo unspecified),?,–,–,21µM,?,–
O=c1[nH]c2ccccc2c(O)c1-[n+]1ccccc1,–,–,–,–,–,–
COc1cc(CNc2ccc(N3CCCC3)cc2)ccc1OCc1ccccc1,?,–,–,2.1µM,1.6µM,–
COc1ccc(C(=O)N/N=C(/C)c2cccc(NC(=O)c3ccccc3F)c2)cc1,–,–,–,?,?,–
SMILES,S2 tox,HepG2 viability,TGFb SMAD3 inh,TDP1 cell noCPT,DT40 TDP1 CPT,ATXN2 expr inh
CCN1CCN(C(CNS(=O)(=O)c2cccs2)c2cccnc2)CC1 (stereo unspecified),?,–,–,–,–,·
CCOc1ccc(-n2ccnc2SCC(=O)Nc2ccc3c(c2)OCO3)cc1,·,–,–,–,–,·
COc1ccccc1N1CCN(C(=O)CSc2nc(-c3ccco3)cc(C(F)(F)F)n2)CC1,–,–,?,23µM,?,–
CC(=O)NCCNc1nc2cc(-c3ccsc3)sc2c(=O)n1C,–,–,–,–,–,–
CN(c1ccccc1)S(=O)(=O)c1cccc(NC(=O)c2cc(=O)c3ccccc3o2)c1,?,–,–,11.6µM,16.4µM,12.6µM
Cc1cc(N2CCOCC2)nc2ccc(NC(=O)CCC(=O)N3CCN(c4cccc(C(F)(F)F)c4)CC3)cc12,?,–,?,2.06µM,4.11µM,–
Cc1cccc(NC(=O)CSc2n[nH]c(-c3ccncc3)n2)c1C,–,–,?,–,12µM,–
O=C1C2CCCN2C(c2ccco2)N1c1ccc(F)cc1 (stereo unspecified),–,–,–,–,–,–
COc1ccccc1NC(=O)Nc1nc(C(N)Cc2ccc(Cl)cc2)cs1 (stereo unspecified),?,–,?,23.1µM,9.2µM,?
CCN(CC)C(=O)C1CCCN(c2ncnc3c2nc2n3CCCCC2)C1 (stereo unspecified),–,–,–,?,–,–
CCOC(=O)C1CCN(C(=O)COC(=O)CNC(=O)c2ccc(OC)cc2)CC1,–,–,–,–,–,–
CCCCCCCc1ccc(C2NC(=S)NC3=C2C(=O)c2ccccc23)cc1 (stereo unspecified),–,–,–,?,16.4µM,–
COC(=O)Cn1cnc2c(Cl)nc(F)nc21,–,–,–,16µM,13µM,–
COc1ccc(-c2n(Cc3ccccc3)c3ccccc3[n+]2Cc2ccccc2)cc1,–,–,7.94µM,0.259µM,0.461µM,?
C(=C\c1nc2ccccc2o1)/c1ccc2c(c1)OCO2,·,–,–,?,?,·
COc1ccc(Nc2c3c(nc4ccccc24)CCC3)cc1,–,–,11.2µM,20.6µM,?,?
Cc1nc2cc(-c3ccccc3)nn2c(C)c1CCC(=O)N1CCN(c2ccccc2)CC1,–,–,–,?,–,–
CCCCNc1nc2c(c(=O)n(C)c(=O)n2C)n1CCC,–,–,–,?,?,–
CN1C(=O)C(=O)/C(=C(/O)c2ccccc2)C1c1ccc([N+](=O)[O-])cc1 (stereo unspecified),–,–,–,–,–,–
CCC(C)(C)C1CCC2(CC1)NC(=O)N(CC(=O)NCCc1ccc(OC)c(OC)c1)C2=O (stereo unspecified),–,–,?,12µM,?,–
CC[C@H](C)[C@@H]1NC(=O)[C@@H](CC(C)C)NC(=O)[C@H](C(C)C)NC(=O)[C@H]2CSSC[C@H](NC1=O)C(=O)N2,?,1.1µM,1.3µM,0.033µM,0.065µM,0.79µM

# Source: PubChem (National Center for Advancing Translational Sciences (NCATS))
